Results published in PubChem BioAssay (NCI).
The panel holds about 83,000 compounds, 20% with a hit somewhere; the sample as a whole holds those more often.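 Plates (96-well) were seeded with cells, treated with compound at one concentration, and incubated for 48 hours before percent growth was determined.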 The source made the active and inactive calls. The calls were made as follows: active = growth percent below 10; inactive = the rest.

Tested on: NCI-H226 lung
Test: NCI-60 one-dose screen, 48 h (100 = growth as untreated, 0 = no growth, -100 = all killed)
Conditions: 10 µM unless noted

SMILES	growth
O=C(NNc1nc2cc(F)c(F)cc2n2cccc12)c1ccncn1	16.2% (inactive)
O=C(CCCCCCN1CC(=O)N2[C@@H](c3cccc(Cl)c3)c3[nH]c4ccccc4c3C[C@H]2C1=O)NO	102% (inactive)
O=C(/C=C/c1cn(-c2ccccc2)nc1-c1ccc(Cl)cc1)c1cc2ccccc2oc1=O	66.1% (inactive)
COc1cc(/C=C/C(=O)c2ccc(NC(=O)COc3cccc4cccnc34)cc2)cc(OC)c1OC	88.7% (inactive)
O=C(Nc1cccc(Cl)c1)Nc1nc2ccc([N+](=O)[O-])cc2s1	-7.2% (active)
O=C(NNc1nc2cc(F)cc(F)c2n2cccc12)c1ccncn1	7.28% (active)
C[C@H]1[C@H](C)CC[C@]2(COC(=O)c3cccnc3)CC[C@]3(C)C(=CC[C@@H]4[C@@]5(C)CCCNC(C)(C)[C@@H]5CC[C@]43C)[C@H]12	78.1% (inactive)
CN1CCN(c2ccc(NC(=O)Nc3ccc4c(ccn4-c4cccc(C(N)=O)n4)c3)cc2C(F)(F)F)CC1	83.6% (inactive)
COc1ccc(OC)c([C@H]2c3[nH]c4ccccc4c3C[C@H]3C(=O)N(CCCCCCC(=O)NO)CC(=O)N23)c1	103% (inactive)
CS(=O)c1nccc(-c2c(-c3ccc(F)c(OCc4ccccc4)c3)nc3sccn23)n1 (stereo unspecified)	96.3% (inactive)
CC(=O)NC(C)(C)C(=O)N1CCC[C@H]1C(=O)NC(C)(C)C(=O)N[C@@H](C)C(=O)NC(C)(C)C(=O)N[C@@H](C)C(=O)N[C@@H](CCC(N)=O)C(=O)NC(C)(C)C(=O)N[C@H](C(=O)NC(C)(C)C(=O)NCC(=O)N[C@@H](CC(C)C)C(=O)NC(C)(C)C(=O)N1CCC[C@H]1C(=O)N[C@H](C(=O)NC(C)(C)C(=O)NC(C)(C)C(=O)N[C@@H](CCC(N)=O)C(=O)N[C@@H](CCC(N)=O)C(=O)N[C@H](CO)Cc1ccccc1)C(C)C)C(C)C	57.2% [4.25 µM] (inactive)
